Among the data in PubChem BioAssay (NCATS) are Potency, outcome and activity change, negative = inhibition values, retold here.

The nature of test [1]: Primary qHTS for small molecule stabilizers of the endoplasmic reticulum resident proteome: Secreted ER Calcium Modulated Protein (SERCaMP) assay (AID 1508630). Further: on the % scale 0 is the no-effect control and ±100 the full control effect. In a few lines: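 GLuc-SERCaMP-expressing SH-SY5Y cells, pretreated 16 h with compound, are challenged with thapsigargin to empty ER calcium stores; after 4 h, coelenterazine is added directly to the medium and luminescence is imaged.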

Test [2] addresses Cytochrome P450 2D6 (Homo sapiens) (UniProt P10635). In words: Cytochrome P450 family 2 subfamily D member 6 (CYP2D6) small molecule antagonists: luciferase biochemical (cell-free) qHTS assay (AID 1645840; active means well fitted curve in the direction sought with a large enough effect in the repeat runs; an effect the other way counts as inactive or inconclusive; further: nearly all actives have a fitted effect of over 55% in size; further: potency means the concentration at half of the fitted maximal effect; on activity change, negative = inhibition: series mostly up to about 57 µM; on the % scale 0 is the no-effect control and ±100 the full control effect). The procedure, abridged: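 P450-Glo luminescent screen: recombinant CYP2D6 enzyme–proluciferin substrate mix preincubated with compound 10 min at room temperature, then NADPH regeneration added for 1 h at room temperature. Detection reagent added for 20 min; luciferin light read as relative luminescence units.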

In test [3] the target is Cytochrome P450 2C9 (Homo sapiens) (UniProt P11712). In words: Cytochrome P450 family 2 subfamily C member 9 (CYP2C9) small molecule antagonists: luciferase biochemical (cell-free) qHTS assay (AID 1645842; active means well fitted curve in the direction sought with a large enough effect in the repeat runs; an effect the other way counts as inactive or inconclusive; further: nearly all actives have a fitted effect of over 55% in size; further: potency means the concentration at half of the fitted maximal effect). The procedure, abridged: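 Luminescence, after 20 min with luciferin detection reagent, reflected CYP2C9 turnover during a 1 h NADPH-driven reaction at 37C. Enzyme-substrate mix contained 0.4% bovine serum albumin and was preincubated with compound 10 min at room temperature.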
A general note: Quantitative high-throughput screening tests each substance at several concentrations.

The nature of test [4]: Primary qHTS for inhibitors of nuclear receptor binding SET domain protein 2 (NSD2) in an RCH-ACV wild type WT cells (2C) (AID 1645877). Further: nearly all actives have a fitted effect of over 70% in size. Further: potency means the concentration at half of the fitted maximal effect.
A short description of test [5]: Primary qHTS for inhibitors of nuclear receptor binding SET domain protein 2 (NSD2) in an isogenic RCH-ACV NSD2 p.E1099K mutant (9B) (AID 1645876). Further: nearly all actives have a fitted effect of over 70% in size. Further: potency means the concentration at half of the fitted maximal effect.
Test [6] deals with Rap guanine nucleotide exchange factor 3 (Homo sapiens) (UniProt O95398). The experiment in a line: Confirmatory qHTS for antagonist of cAMP-regulated guanine nucleotide exchange factor 3 (EPAC1) (AID 1645880). Further: potency means the concentration at half of the fitted maximal effect; nearly all actives have a fitted effect of over 55% in size. The procedure, abridged: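 Nucleotide exchange uses 100 nM EPAC1, 250 nM RAP1B-BODIPY-GDP and 50 uM GDP, with compounds in a concentration-titration series. After 5 min at room temperature, fluorescence (480 nm ex/540 nm em) is read every 5 min for 30 min. Data are normalized to control ATA and DMSO.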

Test [7] shares this target. The experiment in a line: Confirmatory qHTS for agonist of cAMP-regulated guanine nucleotide exchange factor 3 (EPAC1) (AID 1645881).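 Further: EPAC1 catalysed release of BODIPY-GDP from Rap1B seen as fluorescence loss; 100% = effect of cAMP agonist control; nearly all actives have a fitted effect of over 75% in size.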
Test [8] deals with Rap guanine nucleotide exchange factor 4 (Homo sapiens) (UniProt Q8WZA2). The experiment in a line: Confirmatory qHTS for agonist of cAMP-regulated guanine nucleotide exchange factor 4 (EPAC2) (AID 1645884).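 Further: nucleotide exchange releases bodipy-GDP from Rap1 and this lowers its fluorescence; on the % scale 0 is the no-effect control and ±100 the full control effect; nearly all actives have a fitted effect of over 65% in size.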
For test [9] the target is unchanged. In words: Confirmatory qHTS for antagonist of cAMP-regulated guanine nucleotide exchange factor 4 (EPAC2) (AID 1645885). Further: nearly all actives have a fitted effect of over 25% in size. Further: potency means the concentration at half of the fitted maximal effect.
Test [10] deals with Cytochrome P450 3A4 (Homo sapiens) (UniProt P08684). In words: Cytochrome P450 family 3 subfamily A member 4 (CYP3A4) small molecule antagonists: luciferase qHTS assay (AID 1645841; active means well fitted curve in the direction sought with a large enough effect in the repeat runs; an effect the other way counts as inactive or inconclusive; further: nearly all actives have a fitted effect of over 45% in size). The procedure, abridged: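 P450-Glo CYP3A4 enzyme with proluciferin substrate was preincubated with DMSO-dissolved compounds for 10 min at room temperature. NADPH regeneration solution started a 1 h reaction. Detection reagent stopped it, and luminescence was read after 20 min.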

In a further test the target is Papain (Carica papaya) (UniProt P00784). The experiment in a line: Primary qHTS assay for inhibitors of the protease papain (AID 1645873).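 Further: papain turnover of Z-FR-AMC read as the AMC fluorescence gain over 10 min; series mostly up to about 50 µM; on the % scale 0 is the no-effect control and ±100 the full control effect.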
In test [11] the target is Rap guanine nucleotide exchange factor 3 (Homo sapiens) (UniProt O95398). In words: Counterscreen qHTS for antagonist of cAMP-regulated guanine nucleotide exchange factor 3 (EPAC1) (AID 1645888). Further: % of control where 0% means no effect. In a few lines: (§1)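 Measured: fluorescence of BODIPY-GDP bound to Rap1B, which falls as exchange proceeds. Conditions include 50 uM competing GDP, 5 and 30 min reads, and a later cAMP challenge for antagonist detection.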

The target is the same in test [12]. The experiment in a line: Counterscreen qHTS for agonist of cAMP-regulated guanine nucleotide exchange factor 3 (EPAC1) (AID 1645889). Further: % of control where 0% means no effect; nearly all actives have a fitted effect of over 40% in size. The procedure, abridged:
as §1

The nature of test [13]: NCATS anti-infectives library activity on HEK293 viability as a counter-qHTS vs the C. elegans viability qHTS (AID 1745854). Further: on the % scale 0 is the no-effect control and ±100 the full control effect. The procedure, abridged: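 Compounds were acoustically plated (several concentrations, 1:5, final up to 41.7 uM), then 1500 HEK293 cells added per well and incubated 24 hr at 37C, 5% CO2. CellTiter-Glo was added and luminescence read after 10 min.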

A short description of test [14]: A High-Content qHTS Against Drug Library for the Identification of Small Molecules that Inhibit DYT1 Early Onset Primary Dystonia-Associated Cell Pathology (AID 1645839; calls by dose curve; further: series mostly up to about 46 µM). The procedure, abridged: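 Readout: %pathology, the punctate EGFP-TorsinA distribution from imaging, as the primary channel and cell count as the toxicity counterscreen. HEK293 Flp-In cells expressing delE TorsinA were induced with tetracycline and treated with compound for 48 h.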

Several values for one entry are separate records, joined by “and”; a condition that tells them apart may be missing. Identical values can stand only once. Inconclusive results are not listed. Where a structure was tested more than once in an assay, its records may differ in their call. Values without a mark were called inactive. Activity calls are given as the source filed them. Unless noted, the call rests on the fitted dose curve; in most records, active means well fitted curve in the direction sought with a large enough effect; inconclusive means small, poorly fitted or top-dose-only effect, or another doubt; inactive means no such curve, though single readings can be large; an effect the other way counts as inactive or inconclusive.

Chain of Cytochrome P450 2D6 (Homo sapiens) (P10635 whole entry, looked up): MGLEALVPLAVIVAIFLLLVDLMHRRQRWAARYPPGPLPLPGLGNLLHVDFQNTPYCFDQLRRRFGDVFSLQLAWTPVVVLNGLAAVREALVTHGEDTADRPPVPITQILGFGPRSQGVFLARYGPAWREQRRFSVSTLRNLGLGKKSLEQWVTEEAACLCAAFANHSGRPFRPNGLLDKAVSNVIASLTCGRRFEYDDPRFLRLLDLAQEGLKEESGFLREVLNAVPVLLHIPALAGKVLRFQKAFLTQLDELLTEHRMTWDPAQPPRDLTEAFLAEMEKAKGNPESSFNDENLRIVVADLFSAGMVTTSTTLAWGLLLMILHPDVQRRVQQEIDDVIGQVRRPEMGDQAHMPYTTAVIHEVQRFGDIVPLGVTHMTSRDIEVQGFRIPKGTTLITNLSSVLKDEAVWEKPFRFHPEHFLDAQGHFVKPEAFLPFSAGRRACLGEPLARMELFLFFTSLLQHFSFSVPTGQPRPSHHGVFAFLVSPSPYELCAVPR
Chain of Cytochrome P450 2C9 (Homo sapiens) (P11712 whole entry, looked up): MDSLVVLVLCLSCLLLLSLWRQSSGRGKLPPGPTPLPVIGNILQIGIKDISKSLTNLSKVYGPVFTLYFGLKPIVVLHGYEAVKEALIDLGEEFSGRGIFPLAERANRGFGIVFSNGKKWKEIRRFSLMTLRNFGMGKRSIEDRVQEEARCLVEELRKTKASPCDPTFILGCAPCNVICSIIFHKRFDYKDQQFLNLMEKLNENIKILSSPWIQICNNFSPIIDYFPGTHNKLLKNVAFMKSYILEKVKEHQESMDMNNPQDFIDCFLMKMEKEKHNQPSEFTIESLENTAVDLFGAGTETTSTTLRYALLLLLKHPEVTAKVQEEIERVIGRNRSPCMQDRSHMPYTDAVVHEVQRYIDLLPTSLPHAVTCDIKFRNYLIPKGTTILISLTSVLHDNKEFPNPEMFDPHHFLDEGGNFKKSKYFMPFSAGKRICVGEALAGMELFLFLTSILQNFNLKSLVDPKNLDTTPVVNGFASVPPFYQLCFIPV
Chain of Rap guanine nucleotide exchange factor 3 (Homo sapiens) (O95398 whole entry, looked up): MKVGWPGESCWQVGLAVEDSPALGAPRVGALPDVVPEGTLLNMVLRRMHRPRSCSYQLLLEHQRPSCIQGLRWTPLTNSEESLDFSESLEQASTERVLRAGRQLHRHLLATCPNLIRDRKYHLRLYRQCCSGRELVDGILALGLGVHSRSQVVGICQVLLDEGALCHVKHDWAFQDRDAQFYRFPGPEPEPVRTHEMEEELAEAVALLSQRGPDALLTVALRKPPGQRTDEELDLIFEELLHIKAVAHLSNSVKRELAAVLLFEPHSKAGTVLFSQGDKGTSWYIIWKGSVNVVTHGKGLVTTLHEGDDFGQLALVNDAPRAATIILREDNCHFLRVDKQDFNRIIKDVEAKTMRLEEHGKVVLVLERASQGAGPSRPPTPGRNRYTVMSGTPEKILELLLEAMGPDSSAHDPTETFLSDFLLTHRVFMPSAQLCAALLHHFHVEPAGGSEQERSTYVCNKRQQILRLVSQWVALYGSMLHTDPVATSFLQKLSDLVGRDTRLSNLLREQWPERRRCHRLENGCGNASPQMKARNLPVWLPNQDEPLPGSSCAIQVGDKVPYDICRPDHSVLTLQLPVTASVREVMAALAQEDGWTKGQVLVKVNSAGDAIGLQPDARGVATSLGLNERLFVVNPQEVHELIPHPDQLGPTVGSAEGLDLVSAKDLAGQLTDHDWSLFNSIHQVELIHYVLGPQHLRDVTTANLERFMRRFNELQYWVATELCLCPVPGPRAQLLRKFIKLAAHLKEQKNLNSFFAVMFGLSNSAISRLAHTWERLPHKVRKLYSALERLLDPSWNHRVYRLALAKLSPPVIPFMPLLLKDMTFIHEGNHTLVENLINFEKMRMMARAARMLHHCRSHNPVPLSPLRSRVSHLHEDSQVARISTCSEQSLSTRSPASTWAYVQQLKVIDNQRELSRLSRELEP
Chain of Rap guanine nucleotide exchange factor 4 (Homo sapiens) (Q8WZA2 whole entry, looked up): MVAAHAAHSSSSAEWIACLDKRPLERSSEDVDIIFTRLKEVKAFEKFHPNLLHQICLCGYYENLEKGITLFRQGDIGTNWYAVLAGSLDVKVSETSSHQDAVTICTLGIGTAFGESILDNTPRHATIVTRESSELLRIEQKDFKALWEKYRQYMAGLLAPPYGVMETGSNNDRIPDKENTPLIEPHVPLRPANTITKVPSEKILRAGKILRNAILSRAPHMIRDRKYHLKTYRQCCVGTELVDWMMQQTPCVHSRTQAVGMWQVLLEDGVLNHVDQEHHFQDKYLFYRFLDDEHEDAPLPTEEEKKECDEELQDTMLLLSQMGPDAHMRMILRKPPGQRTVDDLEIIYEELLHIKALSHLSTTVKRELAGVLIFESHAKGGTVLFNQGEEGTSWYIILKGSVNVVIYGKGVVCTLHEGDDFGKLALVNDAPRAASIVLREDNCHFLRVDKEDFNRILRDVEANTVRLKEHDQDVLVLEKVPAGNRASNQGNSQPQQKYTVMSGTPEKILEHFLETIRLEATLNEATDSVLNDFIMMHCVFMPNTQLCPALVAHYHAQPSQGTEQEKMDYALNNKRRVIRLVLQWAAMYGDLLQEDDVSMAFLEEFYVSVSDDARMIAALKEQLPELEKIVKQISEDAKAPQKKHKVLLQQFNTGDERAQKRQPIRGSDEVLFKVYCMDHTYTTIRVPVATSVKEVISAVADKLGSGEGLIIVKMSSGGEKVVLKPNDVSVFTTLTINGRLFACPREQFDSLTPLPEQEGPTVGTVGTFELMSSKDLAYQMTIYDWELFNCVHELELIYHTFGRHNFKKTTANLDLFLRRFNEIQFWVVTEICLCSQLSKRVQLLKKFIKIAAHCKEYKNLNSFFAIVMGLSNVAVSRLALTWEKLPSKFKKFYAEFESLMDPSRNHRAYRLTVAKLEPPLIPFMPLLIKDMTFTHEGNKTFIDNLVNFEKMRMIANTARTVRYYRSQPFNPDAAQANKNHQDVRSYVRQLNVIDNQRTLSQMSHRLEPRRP
Chain of Papain (Carica papaya) (P00784 whole entry, looked up): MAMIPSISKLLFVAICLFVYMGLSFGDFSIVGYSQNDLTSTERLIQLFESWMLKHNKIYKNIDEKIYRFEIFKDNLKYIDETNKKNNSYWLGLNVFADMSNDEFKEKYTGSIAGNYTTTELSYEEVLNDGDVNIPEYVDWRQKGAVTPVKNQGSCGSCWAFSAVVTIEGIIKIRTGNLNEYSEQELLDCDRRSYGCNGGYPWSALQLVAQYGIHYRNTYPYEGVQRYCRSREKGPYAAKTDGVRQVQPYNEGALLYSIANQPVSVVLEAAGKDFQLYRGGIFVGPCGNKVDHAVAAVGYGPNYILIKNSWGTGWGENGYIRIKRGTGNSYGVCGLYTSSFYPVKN
Chain of Cytochrome P450 3A4 (Homo sapiens) (P08684 whole entry, looked up): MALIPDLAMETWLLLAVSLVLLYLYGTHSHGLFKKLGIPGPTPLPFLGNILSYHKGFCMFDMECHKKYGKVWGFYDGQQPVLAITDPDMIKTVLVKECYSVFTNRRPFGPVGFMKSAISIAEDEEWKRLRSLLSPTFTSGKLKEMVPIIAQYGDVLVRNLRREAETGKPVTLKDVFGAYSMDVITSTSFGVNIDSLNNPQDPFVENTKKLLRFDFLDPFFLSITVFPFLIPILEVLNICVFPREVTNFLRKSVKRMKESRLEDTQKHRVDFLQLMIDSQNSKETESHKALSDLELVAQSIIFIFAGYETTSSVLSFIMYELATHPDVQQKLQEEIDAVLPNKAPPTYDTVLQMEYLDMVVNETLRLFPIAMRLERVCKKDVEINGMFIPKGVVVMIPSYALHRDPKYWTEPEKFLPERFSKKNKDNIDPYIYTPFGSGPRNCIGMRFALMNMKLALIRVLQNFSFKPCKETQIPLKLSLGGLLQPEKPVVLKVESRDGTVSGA

As to `CCNC(=O)/C=C/c1cccc(Br)c1`, the Potency entry in test [1], in test [2], in test [3] and in test [4] was “inactive” each time.

On to `CCCCCN=C(N)N/N=C/c1c[nH]c2ccc(OC)cc12`, for which the Potency entry in test [1] and in test [3] was “inactive” throughout. Moreover, the Potency in test [2] is 219 nM (active); in test [5], 7.5 µM (active); in test [4], 4.73 µM (active).

Take `CC(C)=CCOc1ccc(/C=C/C(=O)c2ccc(OCC=C(C)C)cc2OCC(=O)O)cc1`: the Potency entry in test [1] is “inactive”. The Potency in test [3] is 15.5 µM (active); in test [6], 49.8 µM (active); in test [9], 39.3 µM (active). Moreover, the call in [7] and in test [8] was inactive.

For the molecule `CC(C)CCCC(C)N` (configuration not stated), the Potency result in test [1], in test [2], in [3], in test [5] and in test [4] was “inactive” throughout.

For `CCCCCCCCNC(C)C(O)c1ccc(SC(C)C)cc1` (configuration not stated), the Potency entry in test [1] and in test [3] was “inactive” each time. Further, the Potency in [2] was 1.38 µM (active) and 8.49 µM (active); in test [5], 10.6 µM (active); in test [4], 7.5 µM (active).

For `Oc1c(Cl)cc(Cl)c(Cl)c1Cc1c(O)c(Cl)cc(Cl)c1Cl`, the Potency entry in [1] was “inactive”. In addition, the Potency in [2] is 13800 nM (active); in [3], 1.55 µM (active); in test [5] it was 5.96 µM (active); in [4], 5.96 µM (active).

For `CC1(COc2ccc(CC3SC(=O)NC3=O)cc2)CCCCC1` (configuration not stated), the Potency entry in test [1] and in test [3] was “inactive” throughout. The Potency in test [6] was 49.8 µM (active); in test [9], 44.1 µM (active). The result in test [7] and in test [8] was inactive.

For the molecule `CC[C@]12CCCN3CCc4c(n(c5ccccc45)C(=O)C1)[C@@H]32`, the Potency result in test [1] was “inactive”. Besides, the Potency was 87.1 nM (active) in test [2]; 8.41 µM (active) and 8.17 µM (active) in test [5].

Regarding `CCOCCn1c(N2CCCN(C)CC2)nc2ccccc21`, the Potency entry in test [1], in [3], in test [5] and in test [4] was “inactive” each time. In addition, the Potency in [2] is 6920 nM (active).

As for `CCCCCCCCCCCCCC(=O)OC(C)C`, the Potency entry in test [1], in test [2], in test [3], in test [5] and in [4] was “inactive” throughout.

As to `CC(=O)OCC(=O)[C@H]1CC[C@H]2[C@@H]3CCC4=CC(=O)CC[C@]4(C)[C@H]3CC[C@]12C`, the Potency result in [1], in test [2], in test [5] and in test [4] was “inactive” throughout. For the same molecule, the Potency in test [3] is 4.9 µM (active).

On to `O=C1c2cccc3c2[C@H](CCC3)CN1[C@@H]1CN2CCC1CC2`, for which the Potency entry in test [1] and in test [3] was “inactive” each time.

As to `c1ccc(CC2=NCCN2)cc1`, the Potency result in test [1] and in [3] was “inactive” each time. The figures for the Potency in [5] and in test [4] were 8.41 µM (active) and 5.31 µM (active), respectively.

As to `CN1CCc2cccc3c2[C@H]1Cc1ccc(O)c(O)c1-3`, the Potency result in test [1] and in test [3] was “inactive” in each case. In addition, the Potency is 6.68 µM (active) in test [5] and 7.5 µM (active) in test [4].

Turning to `CCCCCCCCCCCCCC[N+](C)(C)Cc1ccccc1`, the Potency result in test [1] is “inactive”. Besides, the Potency in test [2] is 347 nM (active); in [5], 0.335 µM (active).

`CC1(C)OC[C@@H]2O[C@@]3(C(=O)O)OC(C)(C)O[C@H]3[C@@H]2O1`: the Potency result in test [10] is “inactive”.

With `O=C(O)C1(C(=O)O)CCC1.[NH2-].[NH2-].[Pt+2]`, the Potency result in test [10] is “inactive”.

Take `NC(N)=NCc1cccc(I)c1`: the result with Papain (Carica papaya) was inactive.

For `CCOC(=O)[C@H](CCc1ccccc1)N[C@@H](C)C(=O)N1[C@H](C(=O)O)C[C@H]2CCCC[C@@H]21`, the molecule was called inactive with Papain (Carica papaya).

In the case of `CCc1oc2ccccc2c1C(=O)c1cc(Br)c(O)c(Br)c1`, the Potency in test [6] was 39.5 µM (active) and 39.8 µM (active); in test [9], 27.8 µM (active). Further, the outcome in [7], in [8], in [11] and in test [12] was inactive. Also, the activity change, negative = inhibition in [9] is -17.2% [at 12.7 µM].

`O=C(O)Cc1csc(-c2ccc(Cl)cc2)n1`: the Potency result in test [2], in test [3], in test [5] and in [4] was “inactive” throughout.

As for `CCCCCCCCCCC[C@@H](C[C@@H]1OC(=O)[C@H]1CCCCCC)OC(=O)[C@H](CC(C)C)NC=O`, the Potency entry in test [2], in [5] and in [4] was “inactive” throughout. Further, the Potency in [3] was 2.75 µM (active). In addition, the outcome in [13] was inactive.

With `O=C1[C@H](CC[C@H](O)c2ccc(F)cc2)[C@@H](c2ccc(O)cc2)N1c1ccc(F)cc1`, the Potency in test [2] was 15.5 µM (active) and 9.52 µM (active); in [3], 6.92 µM (active) and 9.52 µM (active); in test [5], 23 µM (active).

As to `Oc1ccccc1C=NCc1ccccc1`, the Potency result in test [14], in [3], in test [5] and in test [4] was “inactive” each time.

As to `CC(C(=O)O)c1cccc(Oc2ccccc2)c1` (configuration not stated), the Potency result in test [2], in test [5] and in test [4] was “inactive” in each case.

`Cc1cccc(C)c1NC(=O)c1ccccc1C(=O)O`: the Potency entry in [14], in test [2], in test [3], in test [5] and in test [4] was “inactive” throughout.

Consider `CCCN(CCC)S(=O)(=O)c1ccc(C(=O)O)cc1`, for which the Potency entry in test [2], in [3], in test [5] and in test [4] was “inactive” each time. In addition, the molecule was called inactive in [13].
